Assay [1] can be described thus: optical density shifts of acrAB sulA E. coli – strain DRC41, OD650, 48 h, E. coli filamentation inducer project, primary screen (AID 1152).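 Further: E. coli MC1000 strain DRC41 lacking acrAB efflux pump and sulA.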 To be noted: higher = more signal, called active from +8 up or from −8 down.
Assay [2] in a line: probe aLefty1 binding on compound microarray – biochemical, small-molecule microarray, 635/667 nm fluorescence, primary screen (AID 1153).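 Further: score merges spot fluorescence with signal-to-noise ratio from the scanned slide images.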 Particulars: higher = more signal.
Assay [3] is described as follows: plasmodial surface anion channel blockers, osmotic lysis – cell-based, P. falciparum Indochina, OD700, 1 h, primary screen (AID 1154). To be noted: P. falciparum Indochina infected RBC osmotic lysis, higher = more signal, called active from +8 up or from −8 down.
Assay [4] can be described thus: plasmodial surface anion channel blockers, osmotic lysis – cell-based, P. falciparum Indochina, OD700, 2 h, primary screen (AID 1155).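 Further: lysis reports solute entry through the parasite surface anion channel PSAC.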 Particulars: P. falciparum Indochina infected erythrocytes, higher = more signal, called active from +8 up or from −8 down.
The nature of assay [5]: changes in parasitized red cell lysis, either direction – P. falciparum Indochina, OD700, 3 h, PSAC antagonist project, primary screen (AID 1156). To be noted: P. falciparum-infected erythrocytes, osmotic lysis, higher = more signal, called active from +8 up or from −8 down.
Assay [6] can be described thus: plasmodial surface anion channel blockers, osmotic lysis – cell-based, P. falciparum Indochina, OD700, 18 h, primary screen (AID 1157). Particulars: P. falciparum Indochina infected erythrocytes, osmotic lysis OD700, 18 h; higher = more signal, called active from +8 up or from −8 down.
Assay [7] in a line: S6 kinase pathway phospho-S6 level changes – cell-based, A549, cytoblot, luminescence, serum-stimulated, primary screen (AID 1158).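 Further: serum-stimulated A549 lung adenocarcinoma cells; signal is phosphorylated S6 detected by cytoblot immunostaining with HRP secondary.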 To be noted: 5 h, higher = more signal.
Assay [8] concerns the target NADPH oxidase 2 (Homo sapiens) (UniProt P04839). The assay is described as follows: compounds shifting NOX2 Amplex Red fluorescence – cell-based, HEK293-NOX2, PMA-stimulated, NOX inhibitor project, primary screen (AID 1159). Further: test concentration not given here. Particulars: 45 min, higher = more signal, called active from +8 up or from −8 down.
Assay [9] deals with NADPH oxidase 4 (Homo sapiens) (UniProt Q9NPH5). The assay is described as follows: compounds shifting NOX4 Amplex Red fluorescence – cell-based, HEK293-NOX4, tetracycline-induced, NOX inhibitor project, primary screen (AID 1160). To be noted: HEK293-NOX4, Amplex Red H2O2 fluorescence, 45 min; higher = more signal, called active from +8 up or from −8 down.
Assay [10] deals with NADPH oxidase 5 (Homo sapiens) (UniProt Q96PH1). The assay is described as follows: compounds shifting NOX5 Amplex Red fluorescence – cell-based, HEK293-NOX5, NOX inhibitor project, primary screen (AID 1161). To be noted: HEK293-NOX5, ionomycin, 45 min, higher = more signal.
Assay [11] can be described thus: compound effects on lung adenocarcinoma cell viability – A549, calcein-AM fluorescence, 48 h, basal, profiling panel (AID 1162). Further: test concentration not given here. To be noted: higher = more signal.
The nature of assay [12]: compound effects on differentiated 3T3-L1 adipocyte viability – cell-based, 3T3-L1 adipocytes, calcein-AM fluorescence, 48 h, basal, profiling panel (AID 1163). Further: test concentration not given here. To be noted: 3T3-L1 adipocytes viability, higher = more signal.
Assay [13] is described as follows: compound effects on hepatocellular carcinoma cell viability – HepG2, calcein-AM fluorescence, 48 h, basal, profiling panel (AID 1164). Further: test concentration not given here. To be noted: higher = more signal.
The nature of assay [14]: compound effects on multiple myeloma cell viability – MM1S, calcein-AM fluorescence, 48 h, basal, profiling panel (AID 1165).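 Further: viability of MM1S multiple myeloma cells under basal unstimulated conditions; test concentration not given here.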 To be noted: higher = more signal.
Assay [15] in a line: calcein-AM signal in unstimulated myeloma cells – cell-based, calcein-AM fluorescence, 48 h, PK04 Diversity Set, profiling panel (AID 1166).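 Further: cells grown under basal conditions without added stimulus; test concentration not given here.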 To be noted: RPMI8226 myeloma viability, higher = more signal.
Assay [16] can be described thus: JC-1 mitochondrial signal, unstimulated HepG2 cells – cell-based, JC-1 fluorescence, 24 h, 100 nL compound, profiling panel (AID 1167). Further: test concentration not given here. Particulars: HepG2 mitochondrial potential, higher = more signal.
Assay [17] is described as follows: JC-1 mitochondrial signal, unstimulated adipocytes – cell-based, JC-1 fluorescence, 3T3-L1 adipocytes, 24 h, 100 nL compound, profiling panel (AID 1168). Further: test concentration not given here. Particulars: JC-1 mitochondrial fluorescence, higher = more signal, called active from +8 up or from −8 down.
A short description of assay [18]: JC-1 mitochondrial signal, unstimulated myeloma cells – cell-based, JC-1 fluorescence, RPMI8226, 24 h, 100 nL compound, profiling panel (AID 1169). Further: test concentration not given here. Particulars: JC-1 mitochondrial potential fluorescence, higher = more signal.
The nature of assay [19]: JC-1 mitochondrial signal, unstimulated MM1S myeloma – cell-based, JC-1 fluorescence, 24 h, 100 nL compound, profiling panel (AID 1170). Further: test concentration not given here. To be noted: MM1S mitochondrial potential, higher = more signal.
Assay [20] in a line: resazurin metabolic signal in A549 cells – cell-based, resazurin fluorescence, 24 h, PK04 Diversity Set, profiling panel (AID 1171). Further: test concentration not given here. To be noted: A549 viability, higher = more signal, called active from +8 up or from −8 down. Background: The colour change of resazurin is a common sign of viable cells or microbes.

The source made the active and inactive calls.

NADPH oxidase 5 (Homo sapiens), sequence (Q96PH1 whole entry, looked up): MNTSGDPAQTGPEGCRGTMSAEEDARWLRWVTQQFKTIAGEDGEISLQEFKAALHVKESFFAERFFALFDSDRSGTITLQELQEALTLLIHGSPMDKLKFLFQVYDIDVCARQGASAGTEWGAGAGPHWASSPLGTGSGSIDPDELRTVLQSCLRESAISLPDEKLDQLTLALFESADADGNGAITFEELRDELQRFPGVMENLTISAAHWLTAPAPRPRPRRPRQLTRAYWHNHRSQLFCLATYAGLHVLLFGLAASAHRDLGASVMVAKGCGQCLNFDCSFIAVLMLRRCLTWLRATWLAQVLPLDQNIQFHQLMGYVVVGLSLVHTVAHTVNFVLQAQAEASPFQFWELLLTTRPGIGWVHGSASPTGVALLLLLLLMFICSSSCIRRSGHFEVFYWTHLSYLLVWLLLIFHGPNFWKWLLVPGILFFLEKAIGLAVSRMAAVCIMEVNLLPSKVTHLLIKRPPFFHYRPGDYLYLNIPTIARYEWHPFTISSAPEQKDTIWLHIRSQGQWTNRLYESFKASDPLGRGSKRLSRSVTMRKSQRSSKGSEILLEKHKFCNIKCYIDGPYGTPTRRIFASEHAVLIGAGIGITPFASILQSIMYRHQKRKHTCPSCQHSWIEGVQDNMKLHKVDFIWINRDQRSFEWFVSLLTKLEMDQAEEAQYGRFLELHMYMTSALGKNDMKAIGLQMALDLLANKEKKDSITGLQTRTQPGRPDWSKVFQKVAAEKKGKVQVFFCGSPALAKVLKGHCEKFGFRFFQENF
NADPH oxidase 4 (Homo sapiens), sequence (Q9NPH5 whole entry, looked up): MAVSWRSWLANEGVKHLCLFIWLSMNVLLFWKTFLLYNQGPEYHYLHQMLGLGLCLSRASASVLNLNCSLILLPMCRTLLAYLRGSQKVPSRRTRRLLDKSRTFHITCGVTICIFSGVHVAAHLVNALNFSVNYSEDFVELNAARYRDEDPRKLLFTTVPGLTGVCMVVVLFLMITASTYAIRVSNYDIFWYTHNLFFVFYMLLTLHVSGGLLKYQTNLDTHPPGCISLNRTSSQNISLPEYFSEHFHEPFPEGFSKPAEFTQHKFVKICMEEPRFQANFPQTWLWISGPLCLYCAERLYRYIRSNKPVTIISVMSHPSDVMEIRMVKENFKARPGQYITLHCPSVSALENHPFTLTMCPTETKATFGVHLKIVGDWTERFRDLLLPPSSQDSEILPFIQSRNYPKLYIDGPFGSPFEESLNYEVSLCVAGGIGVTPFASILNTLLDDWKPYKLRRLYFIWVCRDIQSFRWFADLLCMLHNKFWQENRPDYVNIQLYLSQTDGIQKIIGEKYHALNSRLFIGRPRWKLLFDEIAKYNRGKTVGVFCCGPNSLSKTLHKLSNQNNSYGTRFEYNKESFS
NADPH oxidase 2 (Homo sapiens), sequence (P04839 whole entry, looked up): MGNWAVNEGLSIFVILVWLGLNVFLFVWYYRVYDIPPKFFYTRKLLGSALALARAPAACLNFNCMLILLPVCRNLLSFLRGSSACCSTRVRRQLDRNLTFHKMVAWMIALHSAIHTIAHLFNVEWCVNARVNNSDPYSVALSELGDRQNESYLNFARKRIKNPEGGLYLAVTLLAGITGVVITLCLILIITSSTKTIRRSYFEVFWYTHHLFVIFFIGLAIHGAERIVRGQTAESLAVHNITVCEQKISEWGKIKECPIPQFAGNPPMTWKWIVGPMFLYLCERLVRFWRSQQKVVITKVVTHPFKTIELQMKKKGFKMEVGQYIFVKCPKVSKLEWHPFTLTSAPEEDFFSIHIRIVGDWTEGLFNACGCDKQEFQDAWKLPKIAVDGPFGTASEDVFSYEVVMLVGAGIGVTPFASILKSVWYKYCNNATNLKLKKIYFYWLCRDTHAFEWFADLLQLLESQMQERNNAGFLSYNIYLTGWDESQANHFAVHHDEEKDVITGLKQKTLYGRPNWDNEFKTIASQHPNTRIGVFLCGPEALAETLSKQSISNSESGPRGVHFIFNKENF

`COc1ccccc1CN1C(=O)c2ccccc2[C@@H](C(=O)NC2CC2)[C@@H]1c1ccc(CO)cc1`: the z-score was 0.818 (inactive) in assay [1]; 2.49 (inactive) in assay [3]; 0.873 (inactive) in [4]; 1.59 (inactive) in [5]; 0.818 (inactive) in assay [6]; -0.291 in assay [7]. The z-score is 0.211 (inactive) in [8]; 0.48 (inactive) in assay [9]; 0.718 in [10]; 1.44 in assay [11]; -0.348 in assay [12]; 1.26 in assay [13]. Further, the z-score is 0.467 in [14]; -0.376 in [15]; 2.33 in [16]; 0.171 (inactive) in assay [17]; 0.371 in assay [18]; -0.0698 in assay [19]. Moreover, the z-score in assay [20] was 0.469 (inactive). Also, in [2], the composite z-score amounted to 0.16.
As for `NC(=O)N1C(=O)C2C(C1=O)C1C=C(c3ccc(CO)cc3)C2C(c2cccs2)N1Cc1cccc(OC(F)(F)F)c1` (stereo not given), the z-score was -3.19 (inactive) in assay [1]; 3.08 (inactive) in assay [3]; -0.687 (inactive) in assay [4]; 0.195 (inactive) in assay [5]; -1.98 (inactive) in assay [6]; 2.65 in [7]. Further, the z-score in [8] is -1.02 (inactive); in assay [9] it was -1.22 (inactive); in assay [10] it was -1.25; in [11], 1.56; in assay [12], 0.868; in [13], 0.0764. The z-score in [14] is -2.08; in [15] it was -2.08; in [16], -1.7; in [17], 0.863 (inactive); in assay [18], -0.85; in [19], -1.67. Moreover, the z-score in assay [20] is -0.69 (inactive). Further, the composite z-score in assay [2] came out at 0.424.
On to `CO[C@H]1O[C@H](CO)[C@@H](OC(=O)Nc2ccc(Oc3ccccc3)cc2)[C@H](OC(=O)Nc2ccc3c(c2)OCO3)[C@H]1OC(=O)Nc1ccc2c(c1)OCO2`, for which the z-score was 0.97 (inactive) in assay [1]; 7.24 (inactive) in assay [3]; 0.996 (inactive) in assay [4]; 0.902 (inactive) in assay [5]; 0.397 (inactive) in [6]; 1.2 in assay [7]. The z-score in assay [8] is 0.706 (inactive); in assay [9] it was -1.65 (inactive); in assay [10], -0.714; in [11], -0.331; in [12] it was 0.377; in [13] it was 0.106. Besides, the z-score was -0.789 in [14]; -0.594 in [15]; -0.185 in assay [16]; 2.17 (inactive) in assay [17]; -0.583 in assay [18]; 0.818 in [19]. Besides, the z-score in assay [20] was 0.104 (inactive). This compound also yielded a composite z-score in assay [2] of 0.523.
Take `Oc1ccc2cc[n+](Cc3sc4ccccc4c3Cl)cc2c1`: the z-score is -0.669 (inactive) in assay [1]; 1.52 (inactive) in assay [3]; 0.109 (inactive) in assay [4]; 1.52 (inactive) in [5]; 0.352 (inactive) in assay [6]; 0.0138 in assay [7]. Moreover, the z-score in assay [8] was -0.121 (inactive); in assay [9] it was -1.23 (inactive); in assay [10], -0.1; in assay [11], -0.66; in assay [12], 0.552; in assay [13] it was -0.934. For the same compound, the z-score was 0.241 in assay [14]; -1.86 in [15]; -1.4 in assay [16]; -0.0649 (inactive) in assay [17]; 0.376 in assay [18]; 1.78 in assay [19]. In addition, the z-score in [20] is -0.655 (inactive). Moreover, the composite z-score in assay [2] came to 0.248.
As for `C[C@@]1([C@@H](NC(=O)c2ccc(-c3ccccc3)cc2)c2ccc(Cl)cc2)C[C@H]1C1CCCCC1`, the z-score in assay [1] is -1.28 (inactive); in assay [3], 15.8 (active); in assay [4], 3.36 (inactive); in [5], -0.0758 (inactive); in assay [6], 1.11 (inactive); in [7], -0.216. For the same compound, the z-score was -0.75 (inactive) in assay [8]; 0.205 (inactive) in assay [9]; 0.644 in [10]; -1.18 in assay [11]; -0.52 in assay [12]; -0.934 in assay [13]. Besides, the z-score in [14] was -3.43; in assay [15], -4.76; in assay [16] it was -2.21; in assay [17], -1.07 (inactive); in assay [18] it was -0.902; in [19], -2.73. Moreover, in assay [20], the z-score is 0.602 (inactive). The compound also gave a composite z-score in assay [2] of 0.284.
On to `C=C(/C(=C/C[C@H](OC(C)=O)c1ccccc1OCCO)c1cnc2ccccc2c1)C(C)C`, for which the z-score in assay [1] is -0.564 (inactive); in [3], 9.77 (active); in [4] it was 1.55 (inactive); in assay [5] it was 1.29 (inactive); in [6], 0.724 (inactive); in assay [7], 0.193. In addition, the z-score is -0.353 (inactive) in [8]; -0.402 (inactive) in assay [9]; -1.08 in assay [10]; 0.689 in assay [11]; -0.665 in assay [12]; 0.218 in [13]. Further, the z-score in assay [14] was -3.32; in assay [15], -2.23; in assay [16] it was 0.469; in assay [17], -1.34 (inactive); in assay [18], 0.251; in [19], -0.685. The z-score in assay [20] was -0.0361 (inactive). For the same compound, in [2], the composite z-score was -0.0654.
Take `COc1ccc(CCNC(=O)[C@@]2(Sc3ccc(C)cc3)CC(=O)N(C3Cc4ccccc4C3)[C@@H]2c2ccc(CO)cc2I)cc1`: the z-score in assay [1] was 0.657 (inactive); in assay [3], 10.7 (active); in assay [4], 1.95 (inactive); in assay [5], 0.497 (inactive); in assay [6], 0.768 (inactive); in assay [7], -0.123. Besides, the z-score in [8] is 1.51 (inactive); in assay [9], -1.66 (inactive); in assay [10], 1.9; in assay [11] it was 2.04; in assay [12] it was 0.129; in [13] it was 0.082. The z-score in assay [14] is -2.56; in assay [15], -1.99; in [16] it was 0.26; in assay [17] it was -0.279 (inactive); in assay [18] it was -0.597; in assay [19], -0.565. For the same compound, in [20], the z-score was 0.86 (inactive). Further, the composite z-score in assay [2] was determined as 0.627.
With `O=C1NC(=O)C2C1C=CC(C(O)c1cccs1)N2Nc1ccc(Cl)cc1Cl` (stereo not given), the z-score in [1] was -0.713 (inactive); in assay [3], 2.33 (inactive); in [4], 1.32 (inactive); in assay [5] it was -0.0207 (inactive); in assay [6], 1.34 (inactive); in assay [7] it was -0.27. For the same compound, the z-score in assay [8] was -0.483 (inactive); in [9], -4.81 (inactive); in assay [10] it was -1.57; in assay [11], -0.599; in assay [12] it was -0.191; in [13] it was -0.165. Moreover, the z-score was -1.71 in assay [14]; -0.884 in [15]; -2.1 in assay [16]; 0.0583 (inactive) in assay [17]; 0.236 in assay [18]; -0.219 in assay [19]. Further, the z-score in [20] is -0.523 (inactive). In addition, the composite z-score in [2] was -0.012.
As for `COc1cc(COC(C)=O)ccc1OC(C)=O`, the z-score is 3.19 (inactive) in assay [1]; -1.49 (inactive) in assay [3]; -0.983 (inactive) in [4]; -1.76 (inactive) in assay [5]; -2.3 (inactive) in [6]; 1.29 in assay [7]. For the same compound, the z-score in [8] was -4.55 (inactive); in assay [9], -0.433 (inactive); in [10] it was -0.154; in assay [11], 1.97; in assay [12] it was 0.223; in assay [13] it was 1.5. For the same compound, the z-score in assay [14] is -0.0098; in assay [15], -1.49; in assay [16], -0.367; in assay [17] it was 0.374 (inactive); in assay [18], -0.219; in assay [19] it was 0.528. In addition, in assay [20], the z-score is 0.339 (inactive). This compound came in with a composite z-score in [2] of 0.383.

These data come from PubChem BioAssay.
